According to the supplement of paper PMC6522484:
± gives the standard deviation of the averaged measurements.

How the values were obtained:
DLD1 [1] = assay: cell viability (CellTiter-Glo) relative to plate median (fraction of plate median); higher = more viable cells; conditions: 10 µM, treatment time 24 h
Procedure, shortened: (§1)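 Colorectal cancer cell lines stably transduced with lentiviral TCF/Wnt firefly luciferase reporters (7TFP or TCF4/Wnt) were seeded in 384-well plates. 24 h later they received kinase inhibitor library compounds at a final 10 µM for 24 h. Parallel plates were read for firefly luciferase or CellTiterGlo luminescence on a Tecan F500 reader. Each well's signal was normalised to the plate median (webcellHTS2, additive, no log transformation), and the mean of two independent replicates is reported.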

HCT116 [2] = assay: as above; conditions: 10 µM; treatment time 24 h; reporter: TCF4/Wnt
Procedure, shortened: as §1

SW480 [3] = assay: as above; conditions: 10 µM; treatment time 24 h; reporter: 7TFP
Procedure, shortened: as §1

DLD1 [4] = assay: TCF/Wnt firefly luciferase reporter signal relative to plate median (fraction of plate median); higher = higher Wnt reporter signal; conditions: 10 µM, treatment time 24 h
Procedure, shortened: as §1

HCT116 [5] = assay: as above; conditions: 10 µM; treatment time 24 h; reporter: TCF4/Wnt
Procedure, shortened: as §1

SW480 [6] = assay: as above; conditions: 10 µM; treatment time 24 h; reporter: 7TFP
Procedure, shortened: as §1

| SMILES | cell viability (DLD1 [1]; reporter: 7TFP) | cell viability (DLD1 [1]; reporter: TCF4/Wnt) | cell viability (HCT116 [2]) | cell viability (SW480 [3]) | TCF/Wnt firefly luciferase reporter signal (DLD1 [4]; reporter: 7TFP) | TCF/Wnt firefly luciferase reporter signal (DLD1 [4]; reporter: TCF4/Wnt) | TCF/Wnt firefly luciferase reporter signal (HCT116 [5]) | TCF/Wnt firefly luciferase reporter signal (SW480 [6]) |
| --- | --- | --- | --- | --- | --- | --- | --- | --- |
| C[C@@H]1COC(Nc2ccc3ncnc(Nc4ccc(OCc5nccs5)c(Cl)c4)c3c2)=N1 | 0.932 ± 0.12 | 0.973 ± 0.028 | 1.055 ± 0.0071 | 0.988 ± 0.031 | 1.14 ± 0.18 | 1.51 ± 0.45 | 1.52 ± 0.042 | 1.22 ± 0.25 |
| O=C(Cc1ccc(-c2ccc(OCCN3CCOCC3)cc2)cn1)NCc1ccccc1 | 0.891 ± 0.0014 | 1.005 ± 0.0071 | 0.745 ± 0.26 | 1.145 ± 0.0071 | 0.57 ± 0.038 | 0.908 ± 0.26 | 0.171 ± 0.0021 | 0.791 ± 0.047 |
| CN1CCN(CCOc2cc(OC3CCOCC3)c3c(Nc4c(Cl)ccc5c4OCO5)ncnc3c2)CC1 [Saracatinib (AZD0530)] | 0.936 ± 0.048 | 0.874 ± 0.066 | 0.968 ± 0.0042 | 1.03 ± 0.047 | 0.824 ± 0.12 | 0.879 ± 0.036 | 0.799 ± 0.25 | 0.613 ± 0.32 |
| CCCS(=O)(=O)Nc1ccc(F)c(C(=O)c2c[nH]c3ncc(-c4ccc(Cl)cc4)cc23)c1F [Vemurafenib (PLX4032)] | 1.19 ± 0.13 | 0.976 ± 0.023 | 1.2 ± 0.05 | 0.878 ± 0.042 | 1.14 ± 0.028 | 0.939 ± 0.015 | 1.155 ± 0.0071 | 0.866 ± 0.11 |
| N#CC(=C(/N)Sc1ccccc1N)/C(C#N)=C(\N)Sc1ccccc1N | 1.08 ± 0.064 | 1.003 ± 0.0099 | 0.938 ± 0.043 | 1.06 ± 0.05 | 1.73 ± 0.11 | 1.27 ± 0.064 | 0.95 ± 0.071 | 1.59 ± 0.16 |
| COc1cccc2cc(-c3nc([C@H]4CC[C@H](C(=O)O)CC4)n4ncnc(N)c34)[nH]c12 | 1.03 ± 0.093 | 1.02 ± 0.056 | 0.816 ± 0.0042 | 1.19 ± 0.11 | 0.442 ± 0.061 | 0.449 ± 0.098 | 0.6105 ± 0.00071 | 0.83 ± 0.069 |
| COc1ccc(COc2cc3oc(=O)c4cc(C(C)O)ccc4c3cc2OC)cc1 (stereo unspecified) [Palomid 529] | 1.08 ± 0.028 | 1.09 ± 0.021 | 1.12 ± 0.092 | 0.877 ± 0.044 | 1.1 ± 0.021 | 1.16 ± 0.099 | 1.2 ± 0.37 | 1.07 ± 0.099 |
| Cc1nc(N)sc1-c1ccnc(Nc2ccc(N3CCOCC3)cc2)n1 | 1.09 ± 0.14 | 1.09 ± 0.085 | 1.07 ± 0.064 | 1.06 ± 0.028 | 1.24 ± 0.23 | 1.23 ± 0.36 | 1.72 ± 0.2 | 0.774 ± 0.36 |
| Cc1cnc(Nc2ccc(OCCN3CCCC3)cc2)nc1Nc1cccc(S(=O)(=O)NC(C)(C)C)c1 | 1.07 ± 0.064 | 1.14 ± 0.16 | 1.14 | 0.871 ± 0.04 | 1.2 ± 0.26 | 1.14 ± 0.18 | 1.31 ± 0.22 | 1.06 ± 0.078 |
| Oc1cc(O)cc(/C=C/c2ccc(O)c(O)c2)c1 [Piceatannol] | 1.12 ± 0.042 | 1.07 ± 0.057 | 1.19 ± 0.14 | 0.863 ± 0.0085 | 1.44 ± 0.15 | 1.66 ± 0.37 | 1.455 ± 0.0071 | 1.44 ± 0.12 |
| O=C1NC(=O)/C(=C/c2ccc3c(c2)OC(F)(F)O3)S1 | 1.285 ± 0.0071 | 1.09 ± 0.021 | 1.15 ± 0.13 | 0.882 ± 0.034 | 0.944 ± 0.35 | 1.06 ± 0.24 | 1.18 ± 0.22 | 1.03 ± 0.21 |
| Nc1nc(N)c2nc(-c3cccc(O)c3)c(-c3cccc(O)c3)nc2n1 | 1.06 ± 0.035 | 1.02 ± 0.029 | 1.22 ± 0.035 | 0.959 ± 0.025 | 1.08 ± 0.071 | 1.17 ± 0.057 | 1.23 ± 0.11 | 1.04 ± 0.14 |
| COc1cc2nccc(Oc3ccc(NC(=O)C4(C(=O)Nc5ccc(F)cc5)CC4)cc3)c2cc1OC [XL-184 free base (Cabozantinib)] | 1 ± 0.08 | 1.02 ± 0.05 | 1.095 ± 0.0071 | 0.9465 ± 0.0035 | 1.14 ± 0.14 | 0.846 ± 0.078 | 1.05 ± 0.23 | 1.03 ± 0.1 |
| CC[C@H](Nc1ncnc2[nH]cnc12)c1nc2cccc(F)c2c(=O)n1-c1ccccc1 | 1.05 ± 0.14 | 0.999 ± 0.086 | 1.11 ± 0.042 | 0.996 ± 0.02 | 0.977 ± 0.089 | 0.788 ± 0.024 | 0.777 ± 0.3 | 0.751 ± 0.26 |
| Cc1cn(-c2cc(NC(=O)c3ccc(C)c(Nc4nccc(-c5cccnc5)n4)c3)cc(C(F)(F)F)c2)cn1 [Nilotinib (AMN-107)] | 0.808 ± 0.028 | 0.935 ± 0.041 | 0.9715 ± 0.005 | 0.973 ± 0.053 | 0.873 ± 0.054 | 0.708 ± 0.12 | 0.894 ± 0.028 | 1.04 ± 0.028 |
| CCS(=O)(=O)c1cccc(-c2cc(C(=O)NC3CCN(C)CC3)c(C)c3[nH]c4ncc(C)cc4c23)c1 | 1.06 ± 0.071 | 1.1 ± 0.057 | 0.522 ± 0.23 | 0.965 ± 0.026 | 1.25 ± 0.078 | 1.215 ± 0.0071 | 0.565 ± 0.24 | 0.834 ± 0.1 |
| CC(=O)Nc1cccc(-n2c(=O)n(C3CC3)c(=O)c3c(Nc4ccc(I)cc4F)n(C)c(=O)c(C)c32)c1 | 1.33 ± 0.057 | 1.29 ± 0.13 | 0.9995 ± 0.00071 | 1.19 ± 0.042 | 1.09 ± 0.52 | 1.39 ± 0.54 | 1.32 ± 0.58 | 2.02 ± 0.042 |
| Cc1ccc(NC(=O)c2ccc(CN3CCN(C)CC3)cc2)cc1Nc1nc(-c2cccnc2)cs1 [Masitinib (AB1010)] | 0.896 ± 0.073 | 1 ± 0.037 | 0.969 ± 0.037 | 0.993 ± 0.053 | 0.821 ± 0.019 | 1.25 ± 0.078 | 0.632 ± 0.1 | 1.01 ± 0.071 |
| Nc1cc(C(F)(F)F)c(-c2cc(N3CCOCC3)nc(N3CCOCC3)n2)cn1 | 0.777 ± 0.073 | 0.9145 ± 0.0078 | 0.56 ± 0.069 | 1.105 ± 0.0071 | 0.383 ± 0.085 | 0.75 ± 0.071 | 0.502 ± 0.057 | 0.704 ± 0.036 |
| Cc1ccc(F)c(NC(=O)Nc2ccc(-c3cccc4[nH]nc(N)c34)cc2)c1 [Linifanib (ABT-869)] | 0.833 ± 0.063 | 0.948 ± 0.1 | 0.764 ± 0.03 | 0.883 ± 0.042 | 1.05 ± 0.086 | 1.33 ± 0.31 | 0.906 ± 0.15 | 0.872 ± 0.42 |
| COc1cc2ncnc(Nc3ccc(F)c(Cl)c3)c2cc1OCCCN1CCOCC1 [Gefitinib (Iressa)] | 0.913 ± 0.069 | 0.968 ± 0.021 | 0.961 ± 0.052 | 0.917 ± 0.03 | 1.005 ± 0.0071 | 0.812 ± 0.18 | 0.76 ± 0.24 | 1.02 ± 0.039 |
| CCCNC(=O)Nc1ccc(Oc2ncnc3cc(OC)c(OC)cc23)cc1Cl | 1.15 ± 0.085 | 1.02 ± 0.03 | 1.15 ± 0.035 | 0.9145 ± 0.005 | 1.2 ± 0.085 | 1.11 ± 0.085 | 1.04 ± 0.042 | 0.975 ± 0.14 |
